Source: PubChem BioAssay
JMJD2A Tudor – qHTS Assay for Inhibitors of JMJD2A-Tudor Domain; Potency, µM (doses to about 114 µM), most hits filed as inhibitors; 390,000 compounds, 4.4% hits; AID 504339, 2011; AlphaScreen JMJD2A-Tudor / H3K4me3 peptide binding; also: nearly all actives have a fitted effect of over 50% in size
Sfp inh – qHTS Assay for Inhibitors of Bacillus subtilis Sfp phosphopantetheinyl transferase (PPTase) | Biochemical Sfp PPTase activity, qHTS | Potency, µM, hits mostly inhibitors | 310,000 compounds, 3.5% hits | AID 1490, 2009;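 also: the enzyme is Sfp with the accession as filed and its product quenches rhodamine fluorescence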
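With Hepes-Na pH 7.6 buffer containing 10 mM MgCl2, Sfp (15 nM) modified BHQ-2-YbbR (12.5 uM) using rhodamine-CoA (5 uM). Two reads 30 minutes apart at 525/598 nm yielded each well's rate.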
PLK1 PBD inh – qHTS for Inhibitors of PLK1-PDB (polo-like kinase 1 - polo-box domain): Primary Screen | Plk1 PBD binding of FITC phosphopeptide, fluorescence polarization | Potency, µM, usual class: inhibitors | 360,000 compounds, 2.8% hits; also: series mostly up to about 57 µM; nearly all actives have a fitted effect of over 65% in size
BAZ2B block – qHTS Assay for Inhibitors of BAZ2B | AlphaScreen BAZ2B-H3K14Ac peptide displacement | 360,000 compounds, 4.4% hits | Potency, µM (highest dose often 114 µM), usual class: inhibitors | Bromodomain adjacent to zinc finger domain protein 2B (Homo sapiens), Q9UIF8; also: nearly all actives have a fitted effect of over 60% in size
Target sequence (Q9UIF8 whole entry, looked up, the tested form may be a part): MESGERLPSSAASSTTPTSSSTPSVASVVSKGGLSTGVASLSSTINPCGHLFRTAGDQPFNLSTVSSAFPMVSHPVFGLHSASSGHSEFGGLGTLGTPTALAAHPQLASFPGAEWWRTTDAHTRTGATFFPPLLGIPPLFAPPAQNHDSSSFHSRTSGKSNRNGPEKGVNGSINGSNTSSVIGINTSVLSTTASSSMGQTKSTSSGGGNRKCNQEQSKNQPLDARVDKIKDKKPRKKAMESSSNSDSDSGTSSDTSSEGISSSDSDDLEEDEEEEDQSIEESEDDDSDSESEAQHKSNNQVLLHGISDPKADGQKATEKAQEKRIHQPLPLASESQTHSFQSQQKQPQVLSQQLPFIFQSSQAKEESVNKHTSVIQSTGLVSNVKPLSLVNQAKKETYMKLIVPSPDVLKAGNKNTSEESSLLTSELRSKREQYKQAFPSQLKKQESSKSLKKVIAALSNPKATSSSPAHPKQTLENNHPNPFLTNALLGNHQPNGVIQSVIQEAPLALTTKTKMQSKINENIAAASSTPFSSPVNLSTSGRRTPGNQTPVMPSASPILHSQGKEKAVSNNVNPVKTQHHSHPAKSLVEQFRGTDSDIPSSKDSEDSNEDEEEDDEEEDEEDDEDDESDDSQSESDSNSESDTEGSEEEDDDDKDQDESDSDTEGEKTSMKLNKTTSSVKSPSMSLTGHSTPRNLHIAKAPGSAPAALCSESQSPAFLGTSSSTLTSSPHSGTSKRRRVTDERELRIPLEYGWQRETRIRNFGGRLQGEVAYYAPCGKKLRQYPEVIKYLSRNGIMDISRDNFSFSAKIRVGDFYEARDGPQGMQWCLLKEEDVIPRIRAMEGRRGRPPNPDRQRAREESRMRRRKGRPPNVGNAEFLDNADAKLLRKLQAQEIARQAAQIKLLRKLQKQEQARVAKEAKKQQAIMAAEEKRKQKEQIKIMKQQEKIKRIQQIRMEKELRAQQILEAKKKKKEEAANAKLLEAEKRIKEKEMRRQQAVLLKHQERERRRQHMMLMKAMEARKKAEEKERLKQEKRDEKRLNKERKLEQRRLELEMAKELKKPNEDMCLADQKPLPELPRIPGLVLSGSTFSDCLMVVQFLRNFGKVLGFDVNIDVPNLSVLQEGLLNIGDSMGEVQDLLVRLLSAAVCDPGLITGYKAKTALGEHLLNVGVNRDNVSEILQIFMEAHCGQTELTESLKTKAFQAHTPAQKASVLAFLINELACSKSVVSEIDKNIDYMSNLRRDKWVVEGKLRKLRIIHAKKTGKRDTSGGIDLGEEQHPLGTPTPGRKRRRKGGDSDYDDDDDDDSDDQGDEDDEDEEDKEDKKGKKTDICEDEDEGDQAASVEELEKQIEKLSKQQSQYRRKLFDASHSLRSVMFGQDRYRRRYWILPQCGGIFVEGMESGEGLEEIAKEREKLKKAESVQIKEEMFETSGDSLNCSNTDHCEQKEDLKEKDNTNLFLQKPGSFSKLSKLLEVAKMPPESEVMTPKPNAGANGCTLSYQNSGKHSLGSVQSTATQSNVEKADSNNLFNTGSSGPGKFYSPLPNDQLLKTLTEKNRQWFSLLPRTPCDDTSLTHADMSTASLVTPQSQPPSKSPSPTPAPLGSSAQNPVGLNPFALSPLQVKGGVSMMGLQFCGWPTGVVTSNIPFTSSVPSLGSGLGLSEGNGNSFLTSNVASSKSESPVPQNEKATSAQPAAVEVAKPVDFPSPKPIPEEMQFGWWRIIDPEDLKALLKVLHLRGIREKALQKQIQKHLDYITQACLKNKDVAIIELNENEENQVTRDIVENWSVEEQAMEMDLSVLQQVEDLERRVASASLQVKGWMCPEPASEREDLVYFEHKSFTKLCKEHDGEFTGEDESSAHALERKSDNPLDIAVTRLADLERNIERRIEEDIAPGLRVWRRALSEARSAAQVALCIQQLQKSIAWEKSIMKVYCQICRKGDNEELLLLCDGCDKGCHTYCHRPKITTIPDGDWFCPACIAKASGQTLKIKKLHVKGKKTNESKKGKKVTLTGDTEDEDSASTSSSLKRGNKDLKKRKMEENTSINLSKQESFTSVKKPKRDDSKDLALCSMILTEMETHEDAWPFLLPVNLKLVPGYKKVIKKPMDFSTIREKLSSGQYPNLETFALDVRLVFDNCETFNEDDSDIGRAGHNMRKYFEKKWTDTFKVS
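Protein-peptide AlphaScreen: BAZ2B 50 nM, b-H3K14Ac 50 nM, 1x PBS pH 7.4 + 0.01% Tween-20. Preincubation 30 min RT; cpd 30 min RT (top 110 uM); beads 20 min RT, light-protected.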
HP1b binding inh – HTS for Inhibitors of HP1-beta Chromodomain Interactions with Methylated Histone Tails; Chromobox protein homolog 1 (Homo sapiens), P83916; Potency, µM (series often up to 114 µM), usual class: inhibitors; 390,000 compounds, 0.56% hits; AlphaScreen HP1-beta / biotin-H3K9me3 peptide binding; also: nearly all actives have a fitted effect of over 70% in size
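Compound inhibition of the preformed complex between 50 nM HP1-beta and 50 nM biotinylated H3K9me3 peptide was read by AlphaScreen. Buffer was PBS pH 7.4 with 0.01% Tween-20. Incubations ran 30 min at room temperature, with 10 ug/mL donor/acceptor beads.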
G9a block – qHTS Assay for Inhibitors of Histone Lysine Methyltransferase G9a | Histone-lysine N-methyltransferase EHMT2 (Homo sapiens), Q96KQ7 | G9a H3K9 monomethylation, AlphaScreen, 2 h | 350,000 compounds, 8.8% hits | Potency, µM (highest dose often 102 µM), most hits filed as inhibitors; also: nearly all actives have a fitted effect of over 75% in size
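AlphaScreen read-out: biotin-H3K9 peptide (500 nM) methylation by 20 nM enzyme with 20 uM SAM, 2 h at room temperature after 15 min compound preincubation; anti-monomethyl H3K9 antibody plus donor/acceptor beads, 10 min dark.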
A number is an active result; – = inactive; ? = inconclusive; · = no result given; ! = a repeat was not active; [ ] = remark or other dose. In the library only some 12% were active in any assay of this set; here they are far more common. Calls follow the shape of the dose curve; as a rule, active = well fitted curve in the direction sought with a large enough effect; inconclusive = small, poorly fitted or top-dose-only effect, or another doubt; inactive = no such curve, though single readings can be large; an effect the other way counts as inactive or inconclusive.

SMILES | JMJD2A Tudor | Sfp inh | PLK1 PBD inh | BAZ2B block | HP1b binding inh | G9a block
COc1cccc(-c2n[nH]nc2C2=CC(=O)C[C@H](c3ccc(F)cc3)C2)c1 | · | · | – | · | · | ·
COCCNC(=S)N=Nc1c(O)[nH]c2c(C)cc(C)cc12 | – | – | – | – | – | –
CC1CCCC(C)N1/N=C/c1ccc(N(C)C)cc1 (stereo not drawn) | – | – | – | – | – | 40µM
NC(=O)Nn1c(CCC(=O)O)ccc1-c1ccc(Br)cc1 | ? | – | – | – | – | ?
COc1ccc(OC)c(NC(=O)Cc2ccc(NC3=NC4CS(=O)(=O)CC4S3)cc2)c1 (stereo not drawn) | – | – | – | – | – | ·
O=C(/C=C\c1ccco1)Nc1cc([N+](=O)[O-])ccc1F | – | – | – | – | – | –
CCN1C(=O)C(C(=O)c2ccccc2)SC1=S (stereo not drawn) | 56µM | 20µM | ? | 56µM | – | 22µM
Cc1cccc(-n2c(-c3ccco3)nc3c(cnn3-c3ccccc3C)c2=O)c1 | ? | · | · | · | – | ?
CCOC(=O)C1=C(O)C(=O)N(CCCn2ccnc2)C1c1ccc(OC)cc1 (stereo not drawn) | · | – | · | – | · | 44.7µM
Cc1ccc(/C=N/Nc2nnc(Cl)c3ccccc23)cc1 | – | – | – | ? | – | 44.7µM
CNC(=O)c1cnn2c(C)cc(C)nc12 | – | · | · | · | · | ·
O=C1NC(NS(=O)(=O)c2ccccc2)(C(F)(F)F)C(=O)N1CCc1ccccc1 (stereo not drawn) | – | – | – | – | – | –
COc1cccc(-c2nc(-c3ccc(-c4ccccc4)nc3OC)no2)c1 | – | · | · | – | – | –
C=CCn1c(O)c(N=NC(=S)Nc2ccc(OC)cc2)c2ccccc21 | ? | – | – | ? | ? | 28.2µM
Cc1ccnc(SCC(=O)N2CCN(C(c3ccccc3)c3ccccc3)CC2)n1 | – | – | – | – | – | 45µM
Cc1ccccc1OC(=O)c1cccnc1 | – | – | – | – | – | –
Cc1ccc(C2=CSC3=NCCN23)cc1 | – | · | – | · | – | ·
COC(=O)C1=C(CSc2nccn2C)NC(=O)NC1c1cc(C)ccc1C (stereo not drawn) | – | – | – | – | – | –
CCOc1ccc(NC(=O)c2cc(C)nc3c2c(C)nn3-c2cccc(F)c2)cc1 | – | · | · | – | – | –
O=C(Nc1cccc(F)c1)c1ccc(Br)o1 | – | – | – | – | – | 28.2µM
Cc1ccc(NC(=O)CSCC(=O)NCc2cccc(C(F)(F)F)c2)cc1 | – | · | – | – | – | –
Cc1c(C)n(Cc2ccc(F)cc2)c2ccc(C(=O)NCc3ccco3)cc12 | ? | · | · | – | – | –
CCN1CCCc2cc(CN(CCN3CCOCC3)C(=S)Nc3ccc(OC)c(Cl)c3)ccc21 | ? | – | – | ? | – | 50.1µM
COc1ccc(N2C(=O)c3ccc(C(=O)Nc4cc(OC)ccc4OC)cc3C2=O)cc1 | – | – | – | – | – | –
COCCN(C(=O)CSc1nnc2cc(C)c3ccccc3n12)c1c(N)n(Cc2ccccc2)c(=O)[nH]c1=O | – | – | – | – | – | –
SMILES | JMJD2A Tudor | Sfp inh | PLK1 PBD inh | BAZ2B block | HP1b binding inh | G9a block
Cc1ccc(C(=O)N/C(=C\c2ccc(F)cc2)C(=O)NCCCn2ccnc2)cc1 | – | – | – | 79.4µM | – | –
CCN(CC)CCC(C)OC(c1ccccc1)c1ccccc1 (stereo not drawn) | 25µM | – | – | – | – | ?
Cc1ccc(COc2ccccc2C(=S)N2CCCC2)cc1 | – | 25.1µM | ? | – | – | 12.6µM
Cc1ccc2nc(NCc3ccccc3)c3nncn3c2c1 | – | · | · | – | – | –
COc1cc(OC)cc(C(=O)NC2CCSc3ccccc32)c1 (stereo not drawn) | – | – | – | – | – | ?
COc1cccc(-c2nc(N3CCCCC3)c3ccccc3n2)c1O | 35µM | · | – | · | ? | ·
CCOC(=O)COn1c(=O)c(-c2cc3ccccc3o2)[n+]([O-])c2ccccc21 | – | 79µM | – | – | – | –[0.501 µM]
CN1/C(=C\C=C2/SC(=S)NC2=O)C(C)(C)c2ccccc21 | ? | ? | – | 7.94µM | ? | 7.94µM
Cc1ccc(OCC(=O)Nc2ccc(S(=O)(=O)N3CCN(C)CC3)cc2)cc1 | – | – | – | – | – | 11µM
COc1ccc(NC(=O)c2c(NC(=O)c3ccncc3)sc3c2CCC(C(C)(C)C)C3)cc1 (stereo not drawn) | – | · | · | – | – | ?
O=C(COc1ccccc1)Nc1ccc(S(=O)(=O)N2CCCCCC2)cc1 | – | – | – | – | – | –[12.7 µM]
C#CCOCCOCCOCCNc1nc(N2CCN(C(=O)C([C@@H](C)CC)n3cc(C(N)CO)nn3)CC2)nc(N2CCN(C(=O)[C@H](CCC(=O)O)n3cc(C(N)Cc4ccc(O)cc4)nn3)CC2)n1 (stereo partly drawn) | · | – | · | 39.8µM | · | –[12.7 µM]
CN(C)CCN(C(=O)c1ccc2ccccc2c1)c1nc2ccc(F)cc2s1 | ? | – | – | – | – | 45µM
CC(=O)Nc1ccc(SCC(c2ccccc2)N2CCN(CC(C)C)CCC2=O)cc1 (stereo not drawn) | – | – | · | · | – | ·
CCOc1ccc(Nc2nc(C)c(NC(=O)c3cccc(F)c3)c(Nc3ccc(OCC)cc3)n2)cc1 | ? | · | · | – | – | 20µM
C#CCOCCOCCOCCNc1nc(N2CCN(C(=O)CCCCCCCCCCNC(=O)[C@H](CO)n3cc(CCCSC)nn3)CC2)nc(N2CCN(C(=O)CCCCCCCCCCNC(=O)[C@H](CCCN=C(N)N)n3cc(C[C@@H](C)CC)nn3)CC2)n1 | 79µM | · | – | ? | – | –[2.33 µM]
O=C(CSc1ccc(-c2ccco2)nn1)NC1CCCCC1 | ? | 25µM | – | 50µM | – | 45µM
O=[N+]([O-])c1ccc2nc(Cl)nc(-c3ccccc3)c2c1 | ? | – | ? | – | – | ?
O=[N+]([O-])c1cc(C(F)(F)F)cc([N+](=O)[O-])c1NCCCN1CCOCC1 | – | – | – | – | – | –
O=C(Cn1sc2ccccc2c1=O)Nc1ccc(Cl)cc1 | · | · | 5.3µM | · | · | ·
Cc1ccc(NC(=O)[C@@H]2CCCN2C(=O)[C@@H]2Cc3ccccc3CN2)c(C)c1 | – | – | – | – | – | 50.1µM
Cc1ccc(-c2csc(=Nc3ccccc3)n2Cc2ccc3c(c2)OCO3)cc1C | ? | · | · | 100µM | – | 14.1µM
Cc1cc(=O)n2nc(-c3ccccc3)sc2c1C#N | ? | – | 21µM | – | – | –
